# Source: the supplement of paper PMC4166925
# ± gives the standard deviation of the averaged measurements. Whole data set: some 33,000 sequences, median “E-score (dimensionless, -0.5 to 0.5)” near -0.049, cut for the highest 2% near 0.37. The sample as a whole holds a higher share of the highest values than the screen did.
# Tested on: T1, PmTbr T-box DNA-binding domain (GST fusion)
# T1 sequence: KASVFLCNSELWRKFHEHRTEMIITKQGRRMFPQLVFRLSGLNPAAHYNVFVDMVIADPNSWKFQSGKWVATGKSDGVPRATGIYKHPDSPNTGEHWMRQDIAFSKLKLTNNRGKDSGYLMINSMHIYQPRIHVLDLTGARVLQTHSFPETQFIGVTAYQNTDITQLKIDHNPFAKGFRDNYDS
# Assay: PBM E-score of 8-mer (E-score (dimensionless, -0.5 to 0.5)); Tbr is Tbrain of the sea star Patiria miniata (Pm) or the sea urchin Strongylocentrotus purpuratus (Sp); higher = stronger binding preference
# Settings: the construct has about 5 more residues each side
# How it was run: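 Using the Universal PBM Analysis Suite, every ungapped 8-mer received an enrichment E-score averaged over duplicate arrays. Probe intensities came from double-stranded Universal Agilent oligonucleotide arrays incubated with 200 nM GST-fused Tbr T-box DNA-binding domain in PBS (pH 7.5). That protein was expressed in BL21 E. coli at 20 °C and purified by glutathione affinity chromatography.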
row,Sequence,PBM E-score of 8-mer
1,CTCAGAGA,-0.262 ± 0.012
2,CAGTGGAG,-0.068 ± 0.012
3,CTCACCGA,0.00965 ± 0.039
4,CAGAGGCA,-0.215 ± 0.071
5,CATTAGAC,-0.177 ± 0.0077
6,ATCTTTTG,-0.2448 ± 0.0018
7,CATCTATC,-0.196 ± 0.023
8,CTGTAGCA,-0.0144 ± 0.079
9,CAAGTGCC,0.284 ± 0.029
10,AACACTCG,0.237 ± 0.037
11,AACGAGTC,-0.154 ± 0.018
12,CACGCCAC,0.222 ± 0.04
13,ACCATTGG,-0.068 ± 0.046
14,AAAGTGTA,0.147 ± 0.057
15,CCCCAGAC,-0.109 ± 0.082
16,TGGTGTAA,0.28 ± 0.011
17,ACAGGTGC,0.4412 ± 0.0022
18,CACACGTA,0.357 ± 0.0053
19,AGCGAAAG,-0.0461 ± 0.031
20,CCAGGTAC,-0.105 ± 0.1
21,ATCACGCG,0.334 ± 0.023
22,AGTGCGAC,0.37 ± 0.012

row,Sequence,PBM E-score of 8-mer
1,GACCTCGA,-0.0343 ± 0.13
2,AGATGTGC,0.163 ± 0.018
3,ATAACACG,0.325 ± 0.05
4,ATCCCAAG,-0.275 ± 0.07
5,AGAAGGGA,-0.301 ± 0.082
6,CGAATGGC,0.0367 ± 0.0062
7,AACTGATG,0.0361 ± 0.047
8,GCCAACAC,0.354 ± 0.0042
9,GTGCGATA,0.4351 ± 0.0025
10,CACACCTG,0.478 ± 0.0049
11,GAGGTGGC,0.372 ± 0.036
12,TCTGTCAA,0.152 ± 0.039
13,GTCCCCAA,-0.071 ± 0.1
14,CACGTTGG,0.261 ± 0.0042
15,GACCTCTC,-0.109 ± 0.026
16,CAGTAGAC,-0.0988 ± 0.05
17,ACGTGACA,0.385 ± 0.023
18,AGGTGGTG,0.385 ± 0.042
19,ACGCTAAT,0.114 ± 0.018
20,CAAGTGGG,0.211 ± 0.016
21,ATATGTTG,0.0196 ± 0.038
22,AAATTCAC,0.263 ± 0.021

row,Sequence,PBM E-score of 8-mer
1,ACCCCGCC,0.119 ± 0.051
2,CGTGCGAC,0.277 ± 0.018
3,AGTGCTTC,-0.15 ± 0.097
4,AGTCACAT,0.11 ± 0.058
5,CGCGTCAA,0.308 ± 0.0074
6,CCGGTGTA,0.0868 ± 0.027
7,AACTGACG,0.102 ± 0.036
8,GGTGCGTA,0.2616 ± 0.00075
9,GCGGCAGC,0.0309 ± 0.0077
10,CGCGCTAG,0.159 ± 0.019
11,GCACCCTA,0.133 ± 0.089
12,CTCTTCTA,-0.215 ± 0.1
13,GACCCTTA,-0.0822 ± 0.0071
14,ACTGTCAC,0.392 ± 0.018
15,ACTGCAGT,0.185 ± 0.034
16,TAGCACCA,0.403 ± 0.015
17,ATCTGTGA,0.282 ± 0.0073
18,GCTCTATA,-0.25 ± 0.048
19,CCATGGCC,-0.263 ± 0.011
20,ATATGTCG,0.134 ± 0.029
21,AAGCGTGT,0.235 ± 0.017
22,AACTGGAG,-0.0661 ± 0.0033

row,Sequence,PBM E-score of 8-mer
1,CGCACCTA,0.422 ± 0.0048
2,CGCTAACG,0.3714 ± 0.0037
3,CACGCAAC,0.024 ± 0.02
4,ATACTGAA,-0.116 ± 0.013
5,CTAGGTAA,-0.173 ± 0.055
6,CGCGAACG,0.375 ± 0.017
7,ACAAGCTA,-0.0967 ± 0.014
8,CGGTGTGA,0.451 ± 0.0064
9,CGTGTGAG,0.363 ± 0.013
10,TTGTCAAA,0.144 ± 0.09
11,GCCATTAC,-0.169 ± 0.06
12,GTAGCCCA,-0.311 ± 0.012
13,CTCGTCAA,0.141 ± 0.04
14,AGAGTTAT,-0.0216 ± 0.013
15,CCTAATAG,-0.122 ± 0.052
16,ATTCACGA,0.29 ± 0.0094
17,AAGGTGCC,0.405 ± 0.0071
18,GATATACC,-0.114 ± 0.031
19,CAATAGTG,0.127 ± 0.061
20,ACACTTGG,0.395 ± 0.0073
